Data reported in PubChem BioAssay AID778 (Sanford-Burnham Center for Chemical Genomics, 2007).
Among all 96,000 compounds or so, about 20,000 (21%) were called active.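 The calls were made as follows: active = CYP2C19 inhibition above a set limit at 5 µM in the primary screen (cut at about 50% in these data); inactive = the rest.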 These entries were drawn from the full list.

Target: Cytochrome P450 2C19 (Homo sapiens) (UniProt P33261)
Test: blockers of cytochrome P450 2C19 activity – biochemical, luminescence, ADME assay, primary screen (AID 778);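 also: plate controls were negative control wells for no effect and 2.5 mM tranylcypromine positive control for full effect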
Conditions: CYP2C19 Supersomes, luciferin-H EGE luminescence, 30 min; at 5 µM; active compounds read high

Chain of Cytochrome P450 2C19 (Homo sapiens) (P33261 whole entry, looked up): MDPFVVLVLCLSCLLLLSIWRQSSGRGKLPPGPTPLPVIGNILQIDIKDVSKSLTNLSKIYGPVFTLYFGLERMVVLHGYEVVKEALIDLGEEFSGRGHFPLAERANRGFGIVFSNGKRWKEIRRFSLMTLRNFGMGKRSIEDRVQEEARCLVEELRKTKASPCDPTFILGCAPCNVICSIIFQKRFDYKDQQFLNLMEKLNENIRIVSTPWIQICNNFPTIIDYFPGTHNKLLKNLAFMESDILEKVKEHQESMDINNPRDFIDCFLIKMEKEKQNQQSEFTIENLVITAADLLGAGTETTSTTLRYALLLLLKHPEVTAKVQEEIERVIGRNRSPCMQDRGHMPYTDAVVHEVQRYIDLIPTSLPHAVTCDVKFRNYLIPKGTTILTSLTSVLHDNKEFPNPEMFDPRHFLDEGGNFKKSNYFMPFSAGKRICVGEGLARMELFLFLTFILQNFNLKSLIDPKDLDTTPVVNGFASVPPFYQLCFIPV

Compound	inhibition
NC(=O)c1ccccc1NC(=O)c1ccccc1F	-8.5% (inactive)
Cc1cc(C(=O)Nc2c(C)n(C)n(-c3ccccc3)c2=O)cs1	-14% (inactive)
C=CCNC(=O)c1sc(SC)cc1-c1ccc(Cl)cc1	83.9% (active)
CCOc1ccccc1/C=c1\sc2nc(-c3ccco3)nn2c1=O	15.4% (inactive)
CCOC(=O)C1=C(C)Nc2sc(C(=O)c3ccc(Br)cc3)c(N)c2C1c1ccc(C(=O)OC)cc1 (stereo not drawn)	88.2% (active)
Cc1ccccc1N1CC(c2nc3ccccc3[nH]2)CC1=O (stereo not drawn)	81.9% (active)
Nc1nc(SCc2ccccc2Cl)n[nH]1	0.1% (inactive)
COc1ccc(N2C(=O)C3CCCN3C2c2cccs2)cc1 (stereo not drawn)	29.5% (inactive)
COc1cc(-c2nnc(Cn3cc(C(F)(F)F)ccc3=O)o2)cc(OC)c1OC	8.6% (inactive)
C=CCn1c(=O)c2ccccc2n2c(SCC(=O)N3CCCc4ccccc43)nnc12	36.5% (inactive)
COc1ccc(OC)c(C(=O)CSc2nnc(-c3cccs3)o2)c1	54.9% (active)
O=C(Nc1cccc(OCC(=O)N2CCOCC2)c1)C1CCCCC1	-9.5% (inactive)
COCCOC(=O)c1sc(=S)n(CCOC)c1N	47.6% (inactive)
N#C/C(=C(/O)Cc1cccc2ccccc12)c1nc2ccccc2s1	-0.2% (inactive)
Cc1cc(OCCOc2cccc3cccnc23)c(C)cc1Cl	73.2% (active)
CN(C(=O)CSc1nnc(N)s1)c1c(N)n(Cc2ccccc2)c(=O)[nH]c1=O	-3.1% (inactive)
Cc1ccc2[nH]c(=O)c(-c3nc4c(C)cccn4c3NCc3ccco3)cc2c1	-0.9% (inactive)
Cc1nc(C)c(C(=O)Nc2cccc(C)c2C)o1	-14.2% (inactive)
CS(=O)(=O)N(C(=O)NC(=O)NC1CCS(=O)(=O)C1)C1CCCCC1 (stereo not drawn)	-6.1% (inactive)
CNC(=O)/C(=C\C=C\c1ccccc1)NC(=O)c1ccc([N+](=O)[O-])cc1	23.9% (inactive)
Cc1ccc(S(=O)(=O)N(CC(=O)NCCSC2CCCCC2)c2ccccc2F)cc1	-4.4% (inactive)
CCCCc1nnc(NC(=O)CS(=O)(=O)Cc2ccccc2)s1	8% (inactive)
COc1cc(OC)cc(C(=O)Nc2ncc3c(n2)CC(C)(C)CC3=O)c1	9.1% (inactive)
O=C(Nc1ccccc1)O/N=C1\CCCCC1c1ccc([N+](=O)[O-])cc1[N+](=O)[O-] (stereo not drawn)	36.8% (inactive)
Cc1cccc(C)c1NC(=O)CCCSc1nnc(-c2ccco2)n1-c1ccccc1	23.1% (inactive)

Compound	inhibition
Cc1cc(C)cc(NC(=O)c2cccc(NC(=O)C3C4CC5OC(=O)C3C5C4)c2)c1 (stereo not drawn)	3% (inactive)
CCCCCCC(=O)N(O)C1CC(=O)N(c2ccccc2)C1=O (stereo not drawn)	27.1% (inactive)
O=C(NCCCCO)C(F)(F)C(F)(F)C(F)(F)C(=O)NCCCCO	9.4% (inactive)
CCOC(=O)c1c(NC(=O)CCC(=O)NCc2ccco2)sc2c1CCCC2	10.1% (inactive)
COCCNCCOCCOc1cccc(OC)c1	10.2% (inactive)
Cc1ccccc1NC(=O)c1ccccc1	-2% (inactive)
O=C(O)c1ccc(-n2cccc2)cc1O	5.6% (inactive)
Cc1nn(-c2ccccc2)c2sc(C(=O)N(Cc3ccco3)C(C)C(=O)NC(C)(C)C)cc12 (stereo not drawn)	33.9% (inactive)
CC1(C)Cc2c(C#N)c(SCc3nc4ccccc4[nH]3)nc(N3CCOCC3)c2CO1	80.5% (active)
Cn1c(CCN2CCCCCC2)nc2cc(NC(=O)Nc3ccccc3)ccc21	-3.4% (inactive)
CN1CCN(C(=O)C2C3C=CC(C3)C2C(=O)O)CC1 (stereo not drawn)	33.8% (inactive)
CN(Cc1ccccc1)Cc1ccccc1F	44.7% (inactive)
Cc1nc2nc(COc3ccccc3)[nH]n2c(=O)c1C	-11.1% (inactive)
CCOc1ccccc1N(CC(=O)Nc1ccccc1C(=O)OC)S(C)(=O)=O	14.5% (inactive)
CC1(C)CC(=O)C=C(NC2CC(C)(C)NC(C)(C)C2)C1	-1.1% (inactive)
Cc1ccc2c(c1)N(C(=O)CCC(=O)N1CCc3ccccc3C1)CCO2	39.4% (inactive)
CC(=O)N(CC1CCCO1)C1(C(=O)NC2CCCC2)CCCCC1 (stereo not drawn)	3.8% (inactive)
COc1ccc(OC)c(NC(=O)CCN2CCC(C)CC2)c1	89.8% (active)
CCOC(=O)c1cccc(NC(=O)CCn2nnc3ccccc32)c1	23.3% (inactive)
O=C(O)Cc1ccc(NC(=O)C2CCCCC2C(=O)O)cc1 (stereo not drawn)	2.3% (inactive)
CCOC(=O)c1ccc(N2C(=O)CC(Sc3nc(O)c(CC)c(=O)[nH]3)C2=O)cc1 (stereo not drawn)	-1% (inactive)
CC(=O)N1CCN(c2ccc(NCc3ccc(C(C)C)cc3)cc2)CC1	50.5% (active)
CCN(CC(=O)NC(C)C)C(=O)CCNC(=O)c1ccc(Cl)cc1	10.5% (inactive)
Cc1cc(C)n2nc(C(=O)NC(C)(C)C)nc2n1	-2.8% (inactive)
O=C(N/N=C\c1cccc(Br)c1)c1ccccc1-n1cccc1	73.3% (active)

Compound	inhibition
Cc1ccc(C)c(NC(=O)C2CCCN2C(=O)OC(C)(C)C)c1 (stereo not drawn)	11.7% (inactive)
O=P(c1ccc2c(c1)OCCO2)(N1CCOCC1)N1CCOCC1	21.2% (inactive)
CN(CCCNC(=O)CN1C(=O)CC(C)(C)S(=O)(=O)c2ccccc21)C1CCCCC1	9.9% (inactive)
NC(=NC(=O)c1ccccc1)N1CCOCC1	12% (inactive)
O=C(COC(=O)c1ccccc1NC(=O)c1ccco1)Nc1ccc2c(c1)OC(F)(F)O2	57.4% (active)
Cc1ccc(-c2csc(NC(=O)c3cccs3)n2)cc1	-2.3% (inactive)
COc1cccc(/C=N\Nc2nncc(-c3ccccc3)n2)c1	-7% (inactive)
c1ccc2cc(OCCN3CCCC3)ccc2c1	4.2% (inactive)
Cc1cccc(NC(=O)c2ccccc2NC(=O)C(C)(C)C)n1	30.7% (inactive)
C=CCn1c(SCn2nnc3ccccc3c2=O)nnc1-c1ccc(Cl)cc1	87.2% (active)
Cc1ccc(S(=O)(=O)NCc2nc3ccccc3c(=O)n2N)cc1	-4% (inactive)
CN1OC(COC(=O)c2ccc(Cl)cc2)CC1c1ccccc1 (stereo not drawn)	74.5% (active)
Cc1cc(C(F)(F)F)c(C#N)c(SCC(=O)NC2CC2)n1	13.5% (inactive)
COc1ccc(Nc2cc(C)nc(-n3nc(C)cc3C)n2)cc1	46% (inactive)
Cc1ccc(CNC(=O)CCNS(=O)(=O)c2cccc3nonc23)cc1	15.9% (inactive)
CC(=O)NNc1cc(=O)c2c(=O)n(C)c(=O)n(C)c2[nH]1	-1.8% (inactive)
CCN1CCCC1CNC(=O)Cn1cnc2ccc(S(=O)(=O)N3CCC(C)CC3)cc2c1=O (stereo not drawn)	-0.8% (inactive)
Cn1c(CNc2nc(-c3ccccc3)cs2)nnc1SCC(=O)c1ccccc1	86.5% (active)
O=C(CSc1nnc2ccccn12)c1ccccc1	13.9% (inactive)
Cc1nn(Cc2ccc(Cl)c(Cl)c2)c(C)c1NC(=O)c1cc(C2CC2)on1	95% (active)
COC(=O)c1cn(-c2ccccc2)nc1-c1cccnc1	30.5% (inactive)
O=C(O)C1C2C=CC(C2)C1C(=O)N1CCN(CCO)CC1 (stereo not drawn)	1% (inactive)
COc1ccc2c3c(c(=O)oc2c1OCC(=O)C(C)(C)C)CCCC3	15.9% (inactive)
Cc1nc(SCC(=O)c2ccccc2)c([N+](=O)[O-])[nH]1	23.7% (inactive)
CCN1CCN(C(c2cccnc2)c2cc(Cl)c3cccnc3c2O)CC1 (stereo not drawn)	17.2% (inactive)

Compound	inhibition
CC(=O)c1ccc(OCCN2CCOCC2)cc1	2.4% (inactive)
CC(C)c1ccc(NC(=O)NC2CCCCC2)cc1	-15.2% (inactive)
CCN1CC=C2C(C#N)=C(N)C(C#N)(C#N)[C@H](c3ccoc3)[C@H]2C1	7.1% (inactive)
COC(=O)c1sccc1-n1cccc1C(=O)C(=O)N1CCCCC1	31.2% (inactive)
FC(F)(F)c1cccc(NC(=S)Nc2cccc(Cl)c2)c1	74.9% (active)
CCc1c(O)nc(SCC(=O)N2CCCCC2)n(-c2ccccc2C)c1=O	0.9% (inactive)
CCOC(=O)N1CCC(NC(=O)CN2C(=O)COc3ccc(C(C)(C)C)cc32)CC1	10.8% (inactive)
COc1ccc(NC(=O)c2ccc(OC)cc2)cc1	-5.6% (inactive)
COCCCNC(=O)c1ccc2c(c1)ncn2-c1ccccc1OC	1.5% (inactive)
CCOC(=O)c1c(NC(=O)c2ccc(N3CCOCC3)c([N+](=O)[O-])c2)sc(C)c1C	2.9% (inactive)
OC(c1ccccc1)c1nccn1Cc1ccccc1 (stereo not drawn)	81.9% (active)
O=C1Nc2ccccc2C12Nc1ccccc1S2 (stereo not drawn)	80.5% (active)
COC(=O)c1cccc(NC(=O)CSc2nc(C)cc(=O)[nH]2)c1	20.8% (inactive)
COc1ccc(NC(=O)/C(Cl)=C(/Cl)S(=O)Cc2ccc(C)cc2)cn1 (stereo not drawn)	33.8% (inactive)
CC(C)OC(=O)C(C#N)c1nc2ccccc2nc1N1CCN(Cc2ccc3c(c2)OCO3)CC1 (stereo not drawn)	2.4% (inactive)
COc1ccccc1-c1nc(C(F)(F)F)c(OC)o1	-4.3% (inactive)
COCCn1c(CN2CCC(Cc3ccccc3)CC2)nc2c1c(=O)n(C)c(=O)n2C	49.4% (inactive)
NC(=O)N1CCCC1C(=O)Nc1ccc(Cl)c(Cl)c1 (stereo not drawn)	54.3% (active)
COCC(C)n1c(SCc2ccc(C(=O)OC)o2)nc2ccccc2c1=O (stereo not drawn)	96.7% (active)
COc1ccc(CN2CN(C(C)C)CSC2=S)cc1	8.5% (inactive)
CCOC(=O)C1CCCCN1Cc1ccc(OC)c(OC)c1OC (stereo not drawn)	58.1% (active)
Cc1[nH]n(-c2cccc(Cl)c2)c(=O)c1-c1ccc(Cl)cc1	-13.5% (inactive)
CCCn1c(=O)c2ccccc2n2c(SCC(=O)/C(C#N)=C(\C)N)nnc12	4.2% (inactive)
